The nature of this assay: qHTS Assay for Inhibitors of Hepatitis C Virus (HCV): Cytotoxicity Counterscreen for Cherry-picked Compounds. To be noted: HCV host cell line cytotoxicity counterscreen; series mostly up to 41.8 µM. From the text: Hepatitis C virus (HCV) infects about 200 million people in the world. Many infected people progress to chronic liver disease including cirrhosis with a risk of developing liver cancer. To date, there is no effective vaccine for hepatitis C. Current therapy based on interferon is only effective in about half of the patients and is associated with significant adverse effects. The fraction of people with HCV who can complete a successful treatment is estimated to be no more than 10 percent. Recent development of direct-acting antivirals against HCV, such as protease and polymerase inhibitors, is promising but still requires combination with peginterferon and ribavirin for maximal efficacy. In addition, these agents are associated with high rate of resistance and many have significant side effects. Due to the lack of a culture system for infectious HCV, the search for new HCV drugs has been greatly hampered. […] High-throughput screening (HTS) with an infectious HCV system would cover the complete spectrum of potentially druggable targets in all stages of HCV lifecycle, and would have more biological relevance than other cell-based assays. […]
Cells were plated in a 1536-wel tissue culture grade plates at a final concentration of 1,000 cells/well (3 uL volume). […] The luminescence signal was read for 15 sec using the PerkinElmer ViewLux plate reader.

The structures appear in SMILES notation. The list shows a part of the results. Entries that show only a call come without a potency. Records with an inconclusive call do not appear. Activity calls are given as the source filed them. Calls follow the shape of the dose curve; as a rule, active = well fitted inhibition curve with a large enough effect; inconclusive = small, poorly fitted or top-dose-only effect; inactive = no such curve, though single readings can be large or run the other way.
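Also: 44 h compound exposure; nearly all actives have a fitted effect of over 55% in size.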

Regarding `CC1=CC(=Cc2sc3ccccc3[n+]2C)C=C(C)O1`, the Potency was 7.05 µM (active). Take `CC[N+]1(C)CCCC(OC(=O)C(O)(c2ccccc2)c2ccccc2)C1` (configuration not stated): the Potency result is “inactive”.
